The campaign covered roughly 2,100 compounds. About 210 (10%) were called active. Roughly 53% stayed inconclusive and do not appear here. Calls follow the shape of the dose curve; as a rule, active = well fitted inhibition curve with a large enough effect; inconclusive = small, poorly fitted or top-dose-only effect, or effect the other way; inactive = no such curve, though single readings can be large or run the other way. The list shows a part of the results.
assay: IN Cell qHTS Assay for Inhibitors of the mTORC1 Signaling Pathway in MEF (Tsc2-/-, p53-/-) Cells: Sytravon; conditions: phospho-rpS6 immunofluorescence, 24 h; series mostly up to 38.3 µM; activity, negative = inhibition: at the top concentration; also: nearly all actives have a fitted effect of over 60% in size
From the text: NIH Molecular Libraries Probe Production Centers Network [MLPCN] NIH Chemical Genomics Center [NCGC] MLPCN Grant: NS059428-01 Assay Submitter (PI): Blenis, John; Hoffman, Greg; Harvard University NCGC Assay Overview: Thee mammalian target of rapamycin (mTOR) is an intracellular serine/threonine kinase Aberrant regulation of mTOR signaling plays a causative role in a number of human diseases, including cancer, benign tumors such as lymphangioleiomyomatosis (LAM) and Tuberous Sclerosis Complex (TSC), and metabolic diseases such as diabetes and obesity. This project aims to identify inhibitors of ribosomal protein S6 (rpS6) phosphorylation. The phosphorylation of rpS6 is a key event downstream of mTOR activation. The assay uses a phospho-specific antibody of phospho-rpS6 to detect inhibitors of mTOR activation. Mutations in the Tsc1 and Tsc2 genes are the underlying genetic lesions responsible for TSC, causing constitutive activation of the mTORC1 pathway and leading to profound effects on cell metabolism. Aberrant metabolism in cancer has recently received significant attention as a target to develop therapeutic agents in the treatment of cancer1. As Tsc2-/- cells have lost the ability to respond to energy and growth factor deprivation, these cells are unable to properly down regulate cellular biosynthetic processes in response to metabolic stress, and are thus extremely sensitive to glucose deprivation-induced death.2 A central goal of this project is to explore the unique cell survival and metabolic properties of cells with Tsc1 or Tsc2 by screening for compounds that selectively target the Tsc2-/- MEFs by screening both Tsc2-/- and WT MEF cell lines. We hope to better understand these aspects of TSC physiology in order to exploit them for therapeutic benefit.
NCGC IN Cell Assay Protocol: For quantitative high throughput analysis of mTORC1 signaling, we developed a cell-based assay for immuno-fluorescence based detection of rpS6 phosphorylation on the Acumen Explorer that will be used a platform for the primary small molecule screen. Mouse embryonic fibroblasts (MEFs) are cultured in 1536-well plates using DMEM + 10% FBS. Twenty-four hrs after plating, test compounds (solubilized in DMSO) are delivered and incubated with the cells for 24 hrs at 37 degree Celsius. Following the incubation, media with compound is aspirated and the cells are fixed in 4% paraformaldehyde (PFA) containing PBS + 0.2% TX-100. Next, PFA is aspirated, cells are washed two times with PBS plus 0.2% TX-100 and the cells are blocked for 1 hr at room temperature (blocking buffer: LiCOR Blocking Buffer plus 0.2% TX-100). This is followed by aspiration and staining with Alexa-488 conjugated-phospho-rpS6 Ser235/236 antibody for 2 hours at room temperature (Cell Signaling Technology # 4803, 1:50 dilution in blocking buffer). Cells are washed two times with PBS plus 0.2% TX-100, and stained with 10 uM propidium iodide (PI) for 20-25 minutes for cell number measurement (1:500 dilution of Hoescht staining is also added for IN Cell imaging). Active wells which are selected (based on Acumen results) are imaged on the IN Cell 1000 (GE Healthcare) using the D360/40X and HQ480/40X excitation filters for the Hoechst and Alexa-488 cytoplasmic stains, respectively. The fluorescence emission filters used were HQ460/40M and HQ535/50M for the Hoechst and Alexa-488 cytoplasmic stains, respectively. The normalized phospho-S6 staining is calculated as the ratio of […] for the single concentration rapamycin control (7.5 nM) and DMSO columns. […] Inhibition of the pathway is defined based on the normalized phospho-S6 intensity in rapamycin treated cells. Each treatment is reported as the % positive cells in the well, where thresholds are defined by selecting wells with the highest and lowest signal and differentiating between the % non-active and % active populations. […]
Potency is read from the fitted curve at half-maximal effect.

| SMILES | Potency | activity, negative = inhibition |
| --- | --- | --- |
| Nc1c(C(=O)Nc2cccc(Br)c2)sc2nc3c(cc12)N1CCC3CC1 | – | -7.46% (inactive) |
| O=c1oc2ccccc2cc1-c1cn2cc(Cc3ccc(F)cc3)sc2n1 | 1.65 µM (active) | – |
| CCOc1ccc(NC(=O)c2cc3c(C)nn(-c4ccccc4)c3s2)cc1 | 14.7 µM (active) | – |
| Cc1cccc(CN2CC=C(c3noc(CCC(=O)Nc4ccc(C)c(F)c4)n3)CC2)c1 | – | -8.33% (inactive) |
| CCOc1ccc(NC(=O)c2cccn(Cc3cccc(Cl)c3)c2=O)cc1 | – | -20.2% (inactive) |
| CCc1ccc(-n2nc(C)c3c2NC(=O)CSC3c2ccc(OC)cc2OC)cc1 (centres undefined) | – | -11.9% (inactive) |
| O=C(Nc1ccccc1)N(Cc1ccc2c(c1)OCO2)C1CCN(Cc2ccccc2)CC1 | – | -11.5% (inactive) |
| COc1ccc2nc(NC(=O)c3nc(S(=O)(=O)Cc4cccc(C)c4)ncc3Cl)sc2c1 | 16.5 µM (active) | – |
| Cc1ccc(-n2c(/C=C/c3ccc(Br)s3)nc3ccccc3c2=O)cc1C | – | 6.25% (inactive) |

Reference: PubChem BioAssay AID504465 (National Center for Advancing Translational Sciences (NCATS), 2011)
